Consider twelve molecules from PubChem BioAssay (NCATS).

The nature of assay [1]: qHTS of pediatric cancer cell lines to identify multiple opportunities for drug repurposing: Confirmatory screen for A673 cells (AID 1347110).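 Further: cells exposed to compound for 48 h before the viability read; nearly all actives have a fitted effect of over 65% in size.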 Further: potency means the concentration at half of the fitted maximal effect. A digest of the protocol: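 qHTS titration format: primary MIPE 0.78 nM-46 µM (11 pts), NPC 0.59 nM-46 µM; confirmation 11 pts. 48 h, CTG luminescence.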
(qHTS replaces the single test concentration by a dilution series.)

Assay [2] in a line: qHTS of pediatric cancer cell lines to identify multiple opportunities for drug repurposing: Confirmatory screen for BT-12 cells (AID 1347112). Further: potency means the concentration at half of the fitted maximal effect.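 Further: viability read after 48 h of compound exposure; nearly all actives have a fitted effect of over 55% in size.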 Put shortly: (§1)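 Cells (500-1,000/well) rested 5 h, then received compounds for 48 h; metabolically active cells were measured by CellTiter-Glo luminescence. Final concentrations spanned up to 46 µM (MIPE, 11-point) or 0.59 nM-46 µM (NPC, 8-point) in primary screens, 11-point in follow-ups.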

A short description of assay [3]: qHTS of pediatric cancer cell lines to identify multiple opportunities for drug repurposing: Confirmatory screen for LAN-5 cells (AID 1347113). Further: nearly all actives have a fitted effect of over 65% in size. Further: potency means the concentration at half of the fitted maximal effect. Put shortly:
as §1

Assay [4] is described as follows: qHTS of pediatric cancer cell lines to identify multiple opportunities for drug repurposing: Confirmatory screen for DAOY cells (AID 1347114). Further: nearly all actives have a fitted effect of over 65% in size. Further: potency means the concentration at half of the fitted maximal effect. Put shortly:
(§2)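 Viability measured as metabolically active cells via CellTiter-Glo luminescence following 48 hours of compound exposure, 11-point dilutions in confirmatory testing. 500-1,000 cells/well plated 5 hours before dosing; controls were DMSO and 2.3 µM bortezomib.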

Assay [5] can be described thus: qHTS of pediatric cancer cell lines to identify multiple opportunities for drug repurposing: Confirmatory screen for NB-EBc1 cells (AID 1347115).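 Further: cells exposed to compound for 48 h before the viability read; nearly all actives have a fitted effect of over 45% in size.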 A digest of the protocol: as §1
Assay [6] is described as follows: qHTS of pediatric cancer cell lines to identify multiple opportunities for drug repurposing: Confirmatory screen for SJ-GBM2 cells (AID 1347116). Further: nearly all actives have a fitted effect of over 60% in size. A digest of the protocol: as §2
A short description of assay [7]: qHTS of pediatric cancer cell lines to identify multiple opportunities for drug repurposing: Confirmatory screen for MG 63 (6-TG R) cells (AID 1347119). Further: nearly all actives have a fitted effect of over 55% in size. Further: potency means the concentration at half of the fitted maximal effect. A digest of the protocol:
as §1

Assay [8] in a line: qHTS of pediatric cancer cell lines to identify multiple opportunities for drug repurposing: Confirmatory screen for control Hh wild type fibroblast cells (AID 1347121). Further: nearly all actives have a fitted effect of over 70% in size. Put shortly:
as §1

Assay [9] is described as follows: qHTS of pediatric cancer cell lines to identify multiple opportunities for drug repurposing: Confirmatory screen for RD cells (AID 1347124).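 Further: cells exposed to compound for 48 h before viability readout; nearly all actives have a fitted effect of over 65% in size.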 Further: potency means the concentration at half of the fitted maximal effect. A digest of the protocol: as §1
Assay [10] is described as follows: qHTS of pediatric cancer cell lines to identify multiple opportunities for drug repurposing: Confirmatory screen for Rh18 cells (AID 1347125). Further: nearly all actives have a fitted effect of over 55% in size. Further: potency means the concentration at half of the fitted maximal effect. A digest of the protocol: as §1
Assay [11] in a line: qHTS of pediatric cancer cell lines to identify multiple opportunities for drug repurposing: Confirmatory screen for Rh30 cells (AID 1347126). Further: nearly all actives have a fitted effect of over 55% in size. Further: potency means the concentration at half of the fitted maximal effect. A digest of the protocol: as §1
In assay [12] the target is N-terminal Xaa-Pro-Lys N-methyltransferase 1 (Homo sapiens) (UniProt Q9BV86). Kind of assay: qHTS Assay for Inhibitors of N-terminal methyltransferase 1 (NTMT1): LOPAC validation of the NTMT1 SAHH-coupled ThioGlo3 Assay (AID 1347143).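 Further: SAH from peptide methylation measured as thiol fluorescence via SAHH coupling and ThioGlo3; nearly all actives have a fitted effect of over 70% in size.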 Further: potency means the concentration at half of the fitted maximal effect. A digest of the protocol: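 Inhibition of NTMT1 methylation of peptide SPKRIA is followed by converting SAH with SAHH and labelling the released thiol with ThioGlo3. Plates are read at 340/450nm before and 30 min after reagent addition, both at room temperature.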
N-terminal Xaa-Pro-Lys N-methyltransferase 1 (Homo sapiens), sequence (Q9BV86 whole entry, looked up): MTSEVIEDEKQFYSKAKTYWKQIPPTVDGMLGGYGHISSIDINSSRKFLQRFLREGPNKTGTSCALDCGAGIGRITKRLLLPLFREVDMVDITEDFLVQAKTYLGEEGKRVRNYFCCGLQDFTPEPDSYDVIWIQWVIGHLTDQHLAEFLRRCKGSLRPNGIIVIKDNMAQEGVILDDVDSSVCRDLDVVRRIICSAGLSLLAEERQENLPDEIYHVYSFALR

The subject of assay [13] is Zika virus NS2B-NS3 protease (unlinked). Description: Optimization of GU AMC qHTS for Zika virus inhibitors: Unlinked NS2B-NS3 protease assay (AID 1347151). Further: nearly all actives have a fitted effect of over 80% in size. Further: potency means the concentration at half of the fitted maximal effect. Put shortly: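 Unlinked protease (25 nM final); buffer 10 mM Tris-HCl pH 8.0 + 0.01% Tween 20; AMC substrate; 15 min RT, dark; Δfluorescence normalized to no-inhibitor/no-enzyme controls; 4-parameter Hill fit.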
Assay [14] in a line: qHTS of pediatric cancer cell lines to identify multiple opportunities for drug repurposing: Confirmatory screen for SK-N-MC cells (AID 1347111).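 Further: cells exposed to compound for 48 h before the readout; nearly all actives have a fitted effect of over 70% in size.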 Further: potency means the concentration at half of the fitted maximal effect. A digest of the protocol:
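Seed 500-1,000 cells/well; rest 5 h at 37 degrees C. Pin-transfer compounds, 11-point titration. Incubate 48 h. Add CellTiter-Glo, 15 min RT, read luminescence.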

Assay [15] in a line: qHTS of pediatric cancer cell lines to identify multiple opportunities for drug repurposing: Confirmatory screen for BT-37 cells (AID 1347117). Further: nearly all actives have a fitted effect of over 55% in size. Further: potency means the concentration at half of the fitted maximal effect. A digest of the protocol:
as §1

Assay [16] can be described thus: qHTS of pediatric cancer cell lines to identify multiple opportunities for drug repurposing: Confirmatory screen for TC32 cells (AID 1347118). Further: potency means the concentration at half of the fitted maximal effect. A digest of the protocol:
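Measured quantity: luminescence from CellTiter-Glo, reflecting metabolically active TC32 cells following 48 h of compound. Curves came straight from multi-point titrations, with 8 or 11 points in primary and 11 in confirmatory screening.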

A short description of assay [17]: qHTS of pediatric cancer cell lines to identify multiple opportunities for drug repurposing: Confirmatory screen for SK-N-SH cells (AID 1347129).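 Further: cells exposed to compound for 48 h before viability read; nearly all actives have a fitted effect of over 60% in size.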 Further: potency means the concentration at half of the fitted maximal effect. A digest of the protocol: as §1
A short description of assay [18]: qHTS of pediatric cancer cell lines to identify multiple opportunities for drug repurposing: Confirmatory screen for U-2 OS cells (AID 1347122). Further: nearly all actives have a fitted effect of over 65% in size. Further: potency means the concentration at half of the fitted maximal effect. Put shortly:
as §1

Assay [19] is described as follows: qHTS of pediatric cancer cell lines to identify multiple opportunities for drug repurposing: Confirmatory screen for OHS-50 cells (AID 1347128). Further: potency means the concentration at half of the fitted maximal effect. A digest of the protocol: as §1
For a further assay, the target named is Furin (Homo sapiens) (UniProt P09958). Description: Furin counterscreen qHTS for Zika virus inhibitors (AID 1347149).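 Further: purified recombinant full-length human furin enzyme at 5 nM; fluorescence gain from furin cutting a BOC-RVRR-AMC peptide substrate over 15 min; top concentration of the series differs between compounds; nearly all actives have a fitted effect of over 70% in size.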 A digest of the protocol:
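Fluorogenic cleavage of BOC-RVRR-AMC (2 microM final, Km ~15 µM) was monitored (ex 340, em 450 nm) at 37C after 15 min RT preincubation of 5 nM furin with compounds in HEPES pH 7.0 buffer with CaCl2 and Triton X-100. Percent inhibition was fitted to a 4-parameter Hill curve.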

Results filed as inconclusive are left out. Active and inactive are the calls of the source. The call rests on the fitted dose curve; in most records, active means well fitted curve in the direction sought with a large enough effect; inconclusive means small, poorly fitted or top-dose-only effect, or another doubt; inactive means no such curve, though single readings can be large; an effect the other way counts as inactive or inconclusive.

Furin (Homo sapiens), sequence (P09958 whole entry, looked up): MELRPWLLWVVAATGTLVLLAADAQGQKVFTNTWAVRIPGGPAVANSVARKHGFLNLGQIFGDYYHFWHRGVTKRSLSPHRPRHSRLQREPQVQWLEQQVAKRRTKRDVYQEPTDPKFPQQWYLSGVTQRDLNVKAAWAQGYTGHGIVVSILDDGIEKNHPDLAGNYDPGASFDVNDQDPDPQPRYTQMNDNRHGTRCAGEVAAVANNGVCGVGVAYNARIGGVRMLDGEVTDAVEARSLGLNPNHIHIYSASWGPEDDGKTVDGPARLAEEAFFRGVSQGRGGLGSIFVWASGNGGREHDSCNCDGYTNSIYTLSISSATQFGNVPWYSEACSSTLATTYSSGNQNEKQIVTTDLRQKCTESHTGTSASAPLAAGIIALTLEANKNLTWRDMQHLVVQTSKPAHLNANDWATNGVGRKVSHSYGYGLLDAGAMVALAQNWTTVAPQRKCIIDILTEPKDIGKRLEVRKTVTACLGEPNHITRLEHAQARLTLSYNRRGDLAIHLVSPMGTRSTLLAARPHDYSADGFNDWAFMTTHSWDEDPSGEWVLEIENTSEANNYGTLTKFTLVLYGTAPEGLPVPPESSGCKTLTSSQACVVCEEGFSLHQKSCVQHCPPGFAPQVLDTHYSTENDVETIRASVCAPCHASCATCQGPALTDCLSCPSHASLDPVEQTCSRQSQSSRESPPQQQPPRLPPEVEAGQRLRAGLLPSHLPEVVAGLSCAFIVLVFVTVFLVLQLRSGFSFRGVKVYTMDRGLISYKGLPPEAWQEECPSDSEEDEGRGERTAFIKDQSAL

As to `OC(CN1CCC(Cc2ccc(F)cc2)CC1)c1ccc(Cl)cc1` (configuration not stated), the Potency in [1] is 3.69 µM (active). Further, the Potency entry in assay [2], in assay [3], in assay [4], in assay [5], in assay [6] and in assay [7] was “inactive” in each case. Further, the Potency entry in [8], in [9], in assay [10], in [11], in [12] and in assay [13] was “inactive” each time.

In the case of `CCOc1cc(N2CCC(O)CC2)ccc1Nc1ncc2c(n1)N(C)c1ccccc1C(=O)N2C`, the Potency in assay [1] was 0.0465 µM (active); in assay [14] it was 1.17 µM (active); in assay [15], 7.37 µM (active); in assay [16], 0.928 µM (active); in assay [7], 4.14 µM (active); in [17], 7.43 µM (active). For the same molecule, the Potency entry in [8] was “inactive”.

Turning to `CS(=O)(=O)c1ccc(C(=O)Nc2ccc(Cl)c(-c3ccccn3)c2)c(Cl)c1`, the Potency result in [1], in [2], in assay [3], in [4], in [5] and in assay [6] was “inactive” in each case. Further, the Potency entry in assay [15], in [7], in assay [8], in [18], in assay [9] and in assay [10] was “inactive” each time. The Potency result in [11], in assay [19] and in [17] was “inactive” in each case. Besides, in assay [16], the Potency was 4.65 µM (active).

As to `OC[C@H](Cc1ccccc1)Nc1nc(Oc2ccc3c(c2)CCC3)nc2c1ncn2Cc1ccc(-c2ccccc2)cc1`, the Potency in [1] was 4.65 µM (active); in assay [14] it was 2.33 µM (active). The Potency entry in assay [2], in assay [6], in assay [15], in assay [8], in [9] and in assay [10] was “inactive” throughout. Also, the Potency result in assay [17] was “inactive”.

With `Cn1cnc([N+](=O)[O-])c1Sc1ncnc2nc[nH]c12`, the Potency in assay [1] was 1.89 µM (active); in [16], 1.34 µM (active); in [19] it was 4.24 µM (active). Moreover, the Potency result (in [2]; in [8]; in assay [9]; in assay [12]; with Furin (Homo sapiens); in assay [13]) was “inactive” each time.

With `NCCCC(N)(C(=O)O)C(F)F` (configuration not stated), the Potency result in assay [1], in [14], in assay [2], in assay [3], in assay [4] and in assay [5] was “inactive” each time. The Potency result in [6], in assay [15], in assay [7], in assay [8], in assay [18] and in [9] was “inactive” throughout. For the same molecule, the Potency result in assay [10], in assay [11], in assay [19], in assay [17], in assay [12] and in assay [13] was “inactive” in each case.

For the molecule `O=C(c1cc(Cc2n[nH]c(=O)c3ccccc23)ccc1F)N1CCN(C(=O)C2CC2)CC1`, the Potency in [1] is 0.104 µM (active); in assay [2] it was 18.5 µM (active); in [17] it was 14.8 µM (active). Moreover, the Potency result in assay [5], in assay [6], in assay [16], in assay [7], in assay [8] and in assay [9] was “inactive” each time. The Potency entry in assay [10], in assay [11] and in [19] was “inactive” in each case.

Take `COc1ccc(-c2oc3cc(OC)ccc3c2C(=O)c2ccc(C#N)cc2)cc1`: the Potency entry in assay [1], in [2], in assay [3], in assay [4], in [6] and in [15] was “inactive” each time. Further, the Potency result in assay [7], in assay [8], in [18], in assay [9], in [10] and in [11] was “inactive” throughout. For the same molecule, the Potency entry in assay [19] and in assay [17] was “inactive” in each case.

Regarding `CCC(C)(C)C(=O)O[C@H]1C[C@@H](C)C=C2C=C[C@H](C)[C@H](CC[C@@H]3C[C@@H](O)CC(=O)O3)[C@H]21`, the Potency in [1] is 5.22 µM (active); in assay [4], 5.85 µM (active); in assay [16], 16.5 µM (active); in [7] it was 2.93 µM (active); in [18], 10.4 µM (active); in [11], 16.5 µM (active). Moreover, the Potency in [17] is 5.26 µM (active). For the same molecule, the Potency entry in [2], in [3] and in [5] was “inactive” in each case.

For the molecule `COc1ccc(-c2ccc3c(N4CCOC[C@H]4C)nc(N4CCOC[C@H]4C)nc3n2)cc1CO`, the Potency in assay [1] was 0.117 µM (active); in assay [14] it was 0.827 µM (active); in assay [3], 0.293 µM (active); in assay [15], 0.233 µM (active); in [16], 0.208 µM (active); in [7], 0.0928 µM (active). Besides, the Potency is 0.329 µM (active) in assay [18], 0.185 µM (active) in [11], 2.08 µM (active) in assay [19] and 0.526 µM (active) in assay [17].

On to `CN1CCN(CCCN2c3ccccc3Sc3ccc(C(F)(F)F)cc32)CC1`, for which the Potency in assay [1] is 26.1 µM (active); in [2], 23.3 µM (active); in assay [4] it was 18.5 µM (active); in assay [15], 23.3 µM (active); in assay [7], 23.3 µM (active); in assay [18], 23.3 µM (active). The Potency in assay [9] was 23.3 µM (active); in assay [10] it was 20.8 µM (active); in assay [19] it was 20.8 µM (active); in [17], 16.6 µM (active); in [12], 44.7 µM (active). Further, in assay [13], the Potency result is “inactive”.

Turning to `CCN(CC)CCCC(C)Nc1ccnc2cc(Cl)ccc12` (configuration not stated), the Potency entry in [1], in assay [2], in assay [3], in assay [4], in assay [5] and in assay [15] was “inactive” each time. Also, the Potency result in assay [16], in assay [8], in [18], in assay [9], in [10] and in assay [11] was “inactive” throughout. Besides, the Potency entry (in assay [19]; in assay [17]; in assay [12]; in the assay with Furin (Homo sapiens)) was “inactive” each time. Also, in [13], the Potency was 15 µM (active).
